Epigenetic derep = Quantitative High-Throughput Screen for Regulators of Epigenetic Control. murine LDR cells, GFP reporter derepression, 30 h. Potency, µM (doses to about 53.9 µM), hits mostly activators. 0.2% of 280,000 active. AID 1865, 2009; further: nearly all actives have a fitted effect of over 60% in size
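Reporter derepression read as number of fluorescent GFP-positive objects, 20-120 um in size, counted by laser-scanning cytometer. Mouse LDR line with an epigenetically silenced CMV-GFP locus; compound incubation 30 h, 37 C.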
VP16 counter = VP16 counterscreen qHTS for inhibitors of ROR gamma transcriptional activity; Drosophila S2 Gal4-VP16 UAS-luciferase, luminescence, 20 h; Potency, µM (titrated, usually from 53.6 µM), actives largely listed as inhibitors; 3.5% of 310,000 active; AID 2546, 2010;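 further: Gal4-VP16 expression switched on by copper sulfate through the metallothionein promoter; nearly all actives have a fitted effect of over 50% in size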
PINK1 expr mod = A Quantitative High throughput Screen to Identify Chemical Modulators of PINK1 Expression; 0.2% of 410,000 active; Potency, µM (highest dose often 76.6 µM), actives largely listed as activators; AID 624263, 2012; PINK1 immunofluorescence, high-content cytometry, 24 h; active means well fitted activation curve with a large enough effect; inconclusive means small, poorly fitted or top-dose-only effect; cell line not stated here; further: nearly all actives have a fitted effect of over 65% in size
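Compound titrations (5 concentrations, 24 h) on a stable cell line; DMSO and CCCP controls. Endpoint: fixed-cell PINK1 immunofluorescence with mitochondrial, cell and nuclear markers, scanned by microplate cytometer.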
RORgamma inh = qHTS for inhibitors of ROR gamma transcriptional activity | 5.4% of 310,000 active | Potency, µM (series often up to 53.6 µM), actives largely listed as inhibitors | Nuclear receptor ROR-gamma (Mus musculus), P51450 | AID 2551, 2010 | Drosophila S2 Gal4-RORgamma UAS-luciferase reporter, 20 h; further: nearly all actives have a fitted effect of over 60% in size
Target sequence (P51450 whole entry, looked up, the tested form may be a part): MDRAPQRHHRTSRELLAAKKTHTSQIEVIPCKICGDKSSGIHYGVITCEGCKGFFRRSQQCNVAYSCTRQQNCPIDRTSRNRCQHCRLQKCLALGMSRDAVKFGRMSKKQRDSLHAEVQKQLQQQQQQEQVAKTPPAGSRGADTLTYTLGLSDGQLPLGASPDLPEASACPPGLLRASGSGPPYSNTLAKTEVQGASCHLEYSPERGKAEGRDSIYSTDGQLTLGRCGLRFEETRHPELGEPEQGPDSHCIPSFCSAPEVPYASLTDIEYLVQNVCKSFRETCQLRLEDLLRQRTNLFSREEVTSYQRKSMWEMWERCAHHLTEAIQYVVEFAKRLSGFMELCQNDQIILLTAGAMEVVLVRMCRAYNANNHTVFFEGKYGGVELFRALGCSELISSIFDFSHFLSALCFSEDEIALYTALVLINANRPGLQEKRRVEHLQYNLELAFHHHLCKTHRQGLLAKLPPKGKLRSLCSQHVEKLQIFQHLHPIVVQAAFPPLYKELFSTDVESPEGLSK
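Schneider cells (Drosophila), stable Gal4 DBD–ROR gamma + UAS-luc; 1 hr cmpd preincubation; Cu2+ induction 700 uM final; 20 hr ambient; luminescence.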
ClpP mod = qHTS Assay for Activators of ClpP; 1.9% of 340,000 active; purified B. subtilis ClpP, FRET peptide cleavage, 20 min; Potency, µM (doses to about 57.5 µM); active means well fitted falling curve with a large enough effect; inconclusive means small, poorly fitted or top-dose-only effect; inactive means no such curve, though single readings can be large or run the other way; further: the source files actives as falling curves though it sought activators and does not explain the sign; nearly all actives have a fitted effect of over 65% in size
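Buffer: 100 mM Tris/HCl pH8, 100 mM KCl, 0.05% low protease BSA, 2.5% glycerol, 0.01% Tween-20. ClpP 10 microg/mL final; 20 min RT; delta FRET normalized to ADEP and DMSO controls.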
Sfp PPTase inh = qHTS Assay for Inhibitors of Bacillus subtilis Sfp phosphopantetheinyl transferase (PPTase); Biochemical Sfp PPTase activity, qHTS; Potency, µM, actives largely listed as inhibitors; 3.5% of 310,000 active; 4'-phosphopantetheinyl transferase ffp (Bacillus subtilis), Q9F4F7;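 further: the enzyme is Sfp with the accession as filed and its product quenches rhodamine fluorescence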
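After 15 min at room temperature with compound, 15 nM Sfp received 5 uM rhodamine-CoA plus 12.5 uM BHQ-2-ybbR (50 mM Hepes pH 7.6, 10 mM MgCl2). Rate came from the fluorescence difference over 30 min, ex 525/em 598 nm.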
Large screens that a line does not name were inactive; ! = not confirmed by another sample. Most compounds without a hit are left out; they make up all but 8.1% or so of the library. Unless noted, the call rests on the fitted dose curve; in most records, active means well fitted curve in the direction sought with a large enough effect; inconclusive means small, poorly fitted or top-dose-only effect, or another doubt; inactive means no such curve, though single readings can be large; an effect the other way counts as inactive or inconclusive.

CCn1c(C(C)NS(=O)(=O)c2ccc(Cl)cc2)n[nH]c1=S (stereo unspecified)	none (no result: Epigenetic derep)
Cc1c(NC2=C(Cl)C(=O)N(c3ccccc3Cl)C2=O)c(=O)n(-c2ccccc2)n1C	Sfp PPTase inh 50.1µM
CSc1c(C#N)c(N)c(C#N)c2c1COC(C)(C)C2	ClpP mod 14µM
CC1S/C(=N/N=C2CCCCC2)NC1=O (stereo unspecified)	VP16 counter inconclusive, RORgamma inh 10µM
CC(C)CC(=O)N1CCN(Cc2cccc([N+](=O)[O-])c2)CC1	none
CCOC(=O)c1ccc(NC(=O)CSc2nnc(CCc3ccc(C)o3)n2-c2ccccc2)cc1	VP16 counter 14µM, RORgamma inh inconclusive, Sfp PPTase inh 16µM
Cc1ccc(NC(=S)NCC2CCCO2)c(OC(F)F)c1 (stereo unspecified)	VP16 counter inconclusive, RORgamma inh 11µM
CCCn1cc(S(=O)(=O)c2cc(C)ccc2C)c(=O)c2cc(F)c(N3CCOCC3)cc21	PINK1 expr mod inconclusive (no result: VP16 counter, RORgamma inh, Sfp PPTase inh)
CCOc1ccc(S(=O)(=O)Nc2ccc(OC)c(Cl)c2)c2cccnc12	none (no result: VP16 counter, RORgamma inh, Sfp PPTase inh)
Cc1ccccc1CNC(=O)CCCn1c(=O)c2cccn2c2cccnc21	none (no result: VP16 counter, RORgamma inh, Sfp PPTase inh)
c1ccc(C2=Nn3c(nnc3-c3ccco3)SC2)cc1	VP16 counter inconclusive, Sfp PPTase inh 50µM (no result: ClpP mod)
CN(C)c1cc(C(F)(F)F)nc(-c2ccccn2)n1	VP16 counter inconclusive, RORgamma inh inconclusive
CCOC(=O)c1[nH]c2c(c1C)C(=O)CC(c1ccco1)C2 (stereo unspecified)	RORgamma inh inconclusive, Sfp PPTase inh 25µM
O=C(COc1ccc2ccccc2c1)Nc1nccs1	Epigenetic derep inconclusive, VP16 counter 15.8µM, RORgamma inh 10µM
CC1SC(=NC(=O)c2ccncc2)NC1=O (stereo unspecified)	none (no result: ClpP mod)
Cc1ccc2c(c1)c(=O)c1c3n2CCN(C(=O)CCl)C3CC1 (stereo unspecified)	Sfp PPTase inh 79µM
Cc1c(NC(=O)c2ccc(-c3ccc(F)cc3)o2)cccc1-c1nc2ncccc2o1	none (no result: VP16 counter, RORgamma inh, Sfp PPTase inh)
Cn1c(-c2ccc(N)cc2)nc2ccccc21	ClpP mod 2.8µM!
CCc1cccc(NCc2ccccc2-c2nnc(-c3ccccc3Cl)o2)c1	none (no result: VP16 counter, RORgamma inh, Sfp PPTase inh)
O=C(Nc1nc2ccccc2[nH]1)c1ccc([N+](=O)[O-])cc1	VP16 counter inconclusive, RORgamma inh 3.2µM (no result: ClpP mod)
N#Cc1cc2c(nc1SCC(=O)N1CCCCC1)CCCC2	none
CN1CCN(CC(O)COC(c2ccccc2)c2ccccc2)CC1 (stereo unspecified)	none (no result: ClpP mod)
O=C(Nc1ccccc1C(F)(F)F)Nc1cccc2ccccc12	none
Cn1c(CSCc2ccc(Cl)cc2Cl)n[nH]c1=S	VP16 counter 6.3µM, RORgamma inh 0.79µM
O=C(N[C@@H](Cc1ccccc1)C(=O)OCc1ccccc1)c1nc[nH]c1C(=O)NC(c1ccccc1)c1ccccc1	VP16 counter 5.6µM, RORgamma inh 3.5µM
O=C(C[n+]1cccc(Br)c1)c1ccc2ccccc2c1	none (no result: Epigenetic derep, VP16 counter, RORgamma inh, Sfp PPTase inh)
O=C(Nc1ccccn1)c1ccc2c(c1)OCO2	VP16 counter inconclusive (no result: ClpP mod)
Cc1cccc2c(N3CCCC3)nc(CNS(=O)(=O)c3ccccc3Cl)nc12	none (no result: Epigenetic derep, VP16 counter, RORgamma inh, ClpP mod, Sfp PPTase inh)
Cc1ccc(/C=N/NC(=O)c2nnn(-c3nonc3N)c2C(C)C)s1	VP16 counter 7.1µM, RORgamma inh 2.2µM (no result: Epigenetic derep)
CCCC1=Nc2cc(C(=O)NCc3ccccc3)ccc2Sc2ccccc21	none (no result: VP16 counter, RORgamma inh, Sfp PPTase inh)
O=C(CSC1=Nc2ccccc2N=C(c2ccc(F)cc2)C1)NCc1ccccc1Cl	none (no result: VP16 counter, RORgamma inh, Sfp PPTase inh)
O=C1N/C(=N/c2ccccn2)SC1Cc1ccccc1 (stereo unspecified)	VP16 counter 2.51µM, RORgamma inh 0.891µM (no result: PINK1 expr mod)
